Giardia kill: kills Giardia lamblia | activity change, % at 7.66 µM, hits read low | AID 540267 | 340,000 tested, 0.15% active | Giardia lamblia trophozoite viability; in the data active = activity change below about -80%; inconclusive = between about -30% and that limit;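 note: parasites exposed to compound for two days anaerobically before the ATP read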
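Media and compound were dispensed first, then trophozoites at 100 cells/well; plates sat 48 hrs at 37 deg C without oxygen before ATP luminescence reagent was added and read after 15-30 min at room temperature.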
TDP1 inh: blocks human tyrosyl-DNA phosphodiesterase 1; Q9NUW8; recombinant TDP1, AlphaScreen DNA substrate cleavage; Potency, µM (series often up to 130 µM), without a hit: at the top dose activity change, negative = inhibition, actives largely listed as inhibitors; 350,000 tested, 0.28% active; note: potency is the fitted concentration of half-maximal effect; nearly all actives have a fitted effect of over 40% in size
Target sequence (Q9NUW8 whole entry, looked up): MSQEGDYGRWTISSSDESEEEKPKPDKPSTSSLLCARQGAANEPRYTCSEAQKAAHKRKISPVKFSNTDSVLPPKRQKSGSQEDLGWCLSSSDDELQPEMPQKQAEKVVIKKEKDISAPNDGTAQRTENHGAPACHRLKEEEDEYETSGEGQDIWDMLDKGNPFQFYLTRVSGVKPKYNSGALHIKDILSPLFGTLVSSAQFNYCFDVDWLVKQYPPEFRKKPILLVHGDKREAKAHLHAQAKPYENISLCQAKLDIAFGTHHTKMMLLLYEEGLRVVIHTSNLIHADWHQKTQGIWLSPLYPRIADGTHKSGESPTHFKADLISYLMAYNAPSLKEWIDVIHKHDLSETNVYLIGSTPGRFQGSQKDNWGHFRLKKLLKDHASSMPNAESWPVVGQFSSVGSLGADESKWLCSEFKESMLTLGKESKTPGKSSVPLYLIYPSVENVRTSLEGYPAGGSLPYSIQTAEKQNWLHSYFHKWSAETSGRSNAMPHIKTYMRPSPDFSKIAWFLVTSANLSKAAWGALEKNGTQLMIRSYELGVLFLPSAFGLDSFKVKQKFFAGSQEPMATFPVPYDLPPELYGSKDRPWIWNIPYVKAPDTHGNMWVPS
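AlphaScreen read-out: signal falls as enzyme removes the 3' tyrosine-FITC from a 5'-biotinylated DNA oligo (15 nM, 5 min, RT). Enzyme was E. coli-made recombinant Tdp1 at 1 nM, exposed to compound for 15 min beforehand; beads 10 ug/ml, 10 min.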
DT40 TDP1 CPT: DT40-hTDP1 cell growth loss with CPT. chicken DT40 Tdp1-/-;hTDP1 cells + 20 nM CPT, ATP luminescence, 48 h. Potency, µM (titrated, usually from 46.2 µM), inactives show at the top dose activity change, negative = growth inhibition, most hits filed as inhibitors. 420,000 tested, 12% active. AID 686979; note: potency is the fitted concentration of half-maximal effect; nearly all actives have a fitted effect of over 55% in size
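Chicken DT40 Tdp1-/- cells stably complemented with human TDP1 were seeded at 400 cells/well in medium containing 20 nM camptothecin, exposed to pin-transferred compounds, and grown at 37 °C for at least 48 hr. Viability was read as ATP luminescence.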
IL-1B inflam inh: blocks inflammasome-driven IL-1 beta release. THP-1 LPS/ATP IL-1B secretion, AlphaLISA, 16 h; stronger effect = lower value. activity change, % at 57.5 µM. 360,000 tested, 4.7% active. AID 743279; in the data active = activity change below about -50%; inconclusive = mostly about -30% to -49%
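Secreted IL-1B measured by AlphaLISA bead assay after 16 h compound exposure of THP-1 cells; compounds (final up to 57.5 uM) added 1 h before LPS (250 ng/mL) and ATP (1.25 mM) stimulation; lower signal means less secretion.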
TDP1 cell noCPT: qHTS for Inhibitors of human tyrosyl-DNA phosphodiesterase 1 (TDP1): qHTS in cells in absence of CPT; DT40 Tdp1-/- hTDP1 cells, no CPT, ATP luminescence, 48 h; Potency, µM (highest dose often 46.2 µM), for inactives: at the highest dose activity change, negative = growth inhibition, usual class: inhibitors; 420,000 tested, 15% active; AID 686978, 2013; note: potency is the fitted concentration of half-maximal effect; nearly all actives have a fitted effect of over 55% in size
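A cellular qHTS used chicken DT40 cells lacking endogenous Tdp1 but carrying stably transfected human TDP1. Compounds were applied without camptothecin, and cell growth kinetics were judged by ATP-dependent luminescence after ≥48 hr.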
ELG1 DNA repair: inhibitors of ELG1-dependent DNA repair in HEK293T cells | 330,000 tested, 2.3% active | AID 504467 | HEK293T ELG1-luciferase reporter, luminescence, 16 h; DNA damage induced by 5-fluorouridine | Potency, µM (series often up to 46.1 µM), inactives show at the highest dose activity change, negative = inhibition, actives largely listed as inhibitors; note: potency is the fitted concentration of half-maximal effect; nearly all actives have a fitted effect of over 55% in size
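HEK293T cells expressing luciferase-tagged ELG1 (2,000/well) received 5-Fluorouridine plus compound or DMSO for 16 hr at 37 °C. Luciferase was read by ONE-Glo luminescence after 30 min at room temperature.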
* = called active by the depositor; ? = inconclusive; nt = no result shown; ! = not active in a repeat; [ ] = dose if it differs, or a comment. Rows were chosen to be rich in hits. Some 19% of all compounds tested hit in one or more screens of this group. Unless noted, calls come from the whole dose curve; as a rule, active = well fitted curve in the direction sought with a large enough effect; inconclusive = small, poorly fitted or top-dose-only effect, or another doubt; inactive = no such curve, though single readings can be large; an effect the other way counts as inactive or inconclusive. % is set by controls: 0 for no effect and ±100 for the full control effect.

SMILES	Giardia kill	TDP1 inh	DT40 TDP1 CPT	IL-1B inflam inh	TDP1 cell noCPT	ELG1 DNA repair
Cc1cc(F)ccc1C(O)c1ncc(-c2ccc(Oc3ccccc3)cc2)[nH]1 (centres undefined)	nt	nt	21µM*	1	?	nt
NCCC(O)C(=O)NC1C[C@@H](N)[C@H](O[C@@H]2OC(CN)C(O)C(O)C2O)C(O)[C@H]1O[C@H]1OC(CO)C(O)C(N)C1O (some centres undefined)	nt	6%[56.1 µM]	-8%	nt	-9%	nt
COc1cc(OC)c(OC)cc1/C=N/NC(=S)NCC1CCCO1 (centres undefined)	-3	10%	7.3µM*	-8	?	18µM*
COc1ccc(-c2nsc(NC(=O)C(C)Oc3ccc(Cl)c(C)c3)n2)cc1 (centres undefined)	nt	0%	23µM*	nt	?	nt
COC(=O)[C@]12CCCCC=C1N(Cc1ccco1)C(=O)[C@H](CC(=O)NCc1cccc3ccccc13)C2	nt	nt	?	-8	?	nt
CCN(CC)C(=O)c1cccc(-c2csc(C(C)(O)c3cccc(OC)c3)n2)c1 (centres undefined)	nt	nt	18µM*	-15	23µM*	nt
COc1ccc(NC(=O)CSc2ccccc2)c([N+](=O)[O-])c1	0	-1%	-1%	-10	29µM*	?
CCn1cnc2cc(NCc3nc4ccccc4n3Cc3ccccc3)ccc21	-13	8%	15µM*	-13	?	?
Cc1ccc2c(CNCCc3ccccc3)c(C(=O)O)n(Cc3ccccc3C)c2c1	nt	6%	?	nt	?	nt
CCc1ccc(NC(=O)C(=O)NCc2ccccn2)cc1	17	2%	?	-12	-2%	?
Cc1nc2ccccc2nc1N/N=C/c1ccc(O)cc1	0	3%	-3%	5	0%	?
Cc1cc(Cl)ccc1OCC(O)CNCCc1ccc(S(N)(=O)=O)cc1 (centres undefined)	4	nt	?	-5	15µM*	-12%
CCOC(=O)c1c(NC(=O)c2cc(OCC)c(OCC)c(OCC)c2)sc2c1CCCCC2	nt	4%[12.3 µM]	?	nt	23µM*	nt
Cc1ccc(CNC(=O)C2CC(c3cccc([N+](=O)[O-])c3)=NO2)cc1 (centres undefined)	-19	6%	-9%	20	-10%	12%
COc1cccc(CNC(=O)c2ccc3nc(N4CCCCC4)sc3c2)c1OC	nt	-1%	?	nt	?	nt
CC(C)C[C@H](NC(=O)[C@@H]1CCCN1C(=O)[C@H](CO)NC(=O)[C@H](Cc1ccccc1)NC(=O)CNC(=O)[C@@H]1CCCN1C(=O)[C@@H]1CCCN1C(=O)[C@@H](N)CCCN=C(N)N)C(=O)O	nt	7%	nt	nt	nt	nt
COCCNc1nc(NCc2ccc(C(C)C)cc2)c2sccc2n1	nt	nt	12µM*	-15	12µM*	nt
CC1CCC(NS(=O)(=O)c2ccc(Cl)nc2)CC1 (centres undefined)	3	-3%	-5%	5	-23%	?
COc1cccc(NC(=O)c2cccc(S(=O)(=O)N3CCN(Cc4ccccc4)CC3)c2)c1	11	nt	?	?	?	?
O=C(CSc1nnc(-c2cccs2)n1Cc1ccco1)Nc1ccc2c(c1)OCO2	-13	9%	-9%	-19	-23%	15µM*
COc1cccc(NC(=O)c2ccc3nc(Cc4ccccc4)oc3c2)c1	nt	2%	16µM*	nt	16µM*	nt
COc1cc(OC)cc(C(=O)N2CCC(C(=O)NCCc3ccccc3)CC2)c1	6	nt	7.3µM*	34	7.3µM*	-1%
CCOc1ccc(CCNC(=O)COC(=O)c2ccccc2O)cc1OCC	-4	5%	-4%	-12	-19%	-5%
C[C@H](CO)N1C[C@H](C)[C@@H](CN(C)Cc2ccccc2)Oc2ccc(NC(=O)CCCCCC(=O)Nc3ccccc3N)cc2C1=O	-2	1%	?	38	?	?
CC(=O)N1CCN(c2nc3cc(C)ccc3cc2CN(C(=O)c2cccc3ccccc23)C2CC2)CC1	nt	nt	13%[9.04 µM]	nt	?	nt
SMILES	Giardia kill	TDP1 inh	DT40 TDP1 CPT	IL-1B inflam inh	TDP1 cell noCPT	ELG1 DNA repair
Cc1cc(NC(=O)CN(C)CC(=O)Nc2ccc(Cl)c(C(F)(F)F)c2)no1	-3	-3%	15µM*	-12	16µM*	?
Cc1ccc(NC(=O)c2cc(C)n(-c3ccccc3)c2C)cc1	?	8%	?	-83*	?	?
CCOC(=O)C1C(c2ccc(O)c(OC)c2)NC(=S)NC1(O)C(F)(F)F (centres undefined)	1	1%	-5%	5	1%	11%
O=S(=O)(NCCCCCNS(=O)(=O)c1ccccc1)c1ccccc1	6	8%	?	-19	26µM*	?
CNC(=O)c1ccccc1Sc1ccc2c(/C=C/c3ccccn3)n[nH]c2c1	nt	nt	4.2µM*	nt	2.7µM*	nt
CCC1CN(CCNC(=O)c2cc3ccccc3oc2=O)Cc2cc(OC)ccc2O1 (centres undefined)	nt	nt	2%[9.04 µM]	nt	-9%	nt
O=C(O)CSc1nc2ccccc2nc1N1CCCCC1	nt	0%	2%	nt	7%	nt
Cc1ccc(N2C(=O)CC(Sc3ccccc3C(=O)O)C2=O)cc1 (centres undefined)	-17	-2%	7.3µM*	0	15µM*	0%
COc1ccccc1CNC(=O)CCC1N=C2c3ccccc3N=C(SCC(=O)NCC3CCCO3)N2C1=O (centres undefined)	-25	2%	1%	21	9%	17%
CNC(=O)C1CCN(C(=O)N2CC(C)Oc3ccc(Cl)cc32)CC1 (centres undefined)	nt	9%	-1%	nt	-21%	nt
Cc1ccc(-c2nc(CS(=O)CC(=O)N3CCN(c4cccc(Cl)c4)CC3)c(C)o2)cc1 (centres undefined)	nt	9%	16µM*	nt	?	nt
CCCN(Cc1ccccc1)C(=S)Nc1ccc(OCC)cc1	-2	7%	?	-58*	18µM*	-1%
COc1ccc(C2=NS(=O)(=O)N(C)C(C(=O)NC3CCCCC3)=C2)cc1	-22	nt	-28%	-11	6.5µM*	-7%
COc1ccc(C=C2OC(=O)C(C(C)=O)=C2O)cc1	nt	nt	?	-10	16µM*	nt
O=C(NCc1cccnc1)c1ccc(NC(=O)c2cccc([N+](=O)[O-])c2)cc1	7	4%	15µM*	-10	-82%	-11%
CCN(CC)CCNC(=O)C1CCN(c2nn3cc(-c4ccc(F)cc4)nc3s2)CC1	nt	1%	5.2µM*	nt	3.3µM*	nt
Cn1c(=O)n(C)c2cc(S(=O)(=O)Nc3ccccc3C(=O)O)ccc21	2	?	0%	-8	1%	7%
CC(NC(=O)c1cccs1)c1ccc(Cl)cc1 (centres undefined)	6	nt	0%	-4	1%	nt

Compound activity: PubChem BioAssay, National Center for Advancing Translational Sciences (NCATS)
